# ELG1 repair inh: blocks ELG1-dependent DNA repair in HEK293T cells. HEK293T ELG1-luciferase reporter, luminescence, 16 h; DNA damage induced by 5-fluorouridine. Potency, µM (highest dose often 46.1 µM), most hits filed as inhibitors. actives 2.3% (n = 330,000). AID 504467; note: nearly all actives have a fitted effect of over 55% in size
#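 In this reporter screen, reduction of luminescence relative to DMSO vehicle indicated activity. Compounds and 5-fluorouridine were added together to 2,000 cells per well, incubated for 16 hr at 37 °C, then developed with ONE-Glo.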
# ELG1 genotoxic: inducers of genotoxicity in HEK293T ELG1-luciferase cells. HEK293T ELG1-luciferase reporter, luminescence, 16 h. actives 1.3% (n = 330,000). AID 504466. Potency, µM (doses to about 46 µM), usual class: activators; note: nearly all actives have a fitted effect of over 60% in size
#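 HEK293T cells expressing luciferase-tagged ELG1 were treated with compound or DMSO for 16 hr at 37°C. Luciferase activity was then read after 30 min with ONE-Glo at room temperature; rising signal flags genetic stress.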
# Rab9 prom act: Rab9 promoter activation | Huh7 Rab9 promoter-luciferase reporter, luminescence, 24 h | Potency, µM (titrated, usually from 9.22 µM), hits mostly activators | actives 2.8% (n = 320,000); note: nearly all actives have a fitted effect of over 60% in size
#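 Rab9 promoter-driven luciferase in stably transfected Huh7 cells; 1500 cells/well rested 2 h, exposed to compound in DMSO for 24 h at 37 °C, 5% CO2. Luminescence read 10 min after adding luciferase reagent at ambient temperature.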
# FLuc counter: counter-screen for miR-21 project: firefly luciferase inhibitors or activators | P08659 | purified FLuc, Km substrates, luminescence inhibition | Potency, µM (titrated, usually from 57.5 µM), usual class: inhibitors | actives 6.9% (n = 360,000) | AID 588342; note: nearly all actives have a fitted effect of over 55% in size
# Target sequence (P08659 whole entry, looked up): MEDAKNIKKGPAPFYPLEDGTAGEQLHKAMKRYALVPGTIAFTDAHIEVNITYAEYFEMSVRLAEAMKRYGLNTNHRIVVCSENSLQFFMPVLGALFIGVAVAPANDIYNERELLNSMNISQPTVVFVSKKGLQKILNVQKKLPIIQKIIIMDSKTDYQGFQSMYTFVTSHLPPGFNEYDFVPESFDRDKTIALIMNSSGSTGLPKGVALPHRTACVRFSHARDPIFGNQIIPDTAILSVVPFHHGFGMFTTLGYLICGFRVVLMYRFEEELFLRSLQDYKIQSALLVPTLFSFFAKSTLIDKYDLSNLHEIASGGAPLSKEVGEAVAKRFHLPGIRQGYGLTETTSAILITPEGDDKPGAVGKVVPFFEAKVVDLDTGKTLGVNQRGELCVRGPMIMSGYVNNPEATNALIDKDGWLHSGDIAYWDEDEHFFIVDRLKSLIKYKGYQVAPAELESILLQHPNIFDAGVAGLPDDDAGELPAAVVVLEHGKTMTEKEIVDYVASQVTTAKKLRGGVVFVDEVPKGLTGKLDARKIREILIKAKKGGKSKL
#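 Purified P. pyralis luciferase, 10 nM final, with Km-level 10 uM D-luciferin and 10 uM ATP in 50 mM Tris acetate pH 7.5, 10 mM Mg acetate, 0.01% Tween-20, 0.05% BSA; 6-point qHTS titration about 60 µM downward; luminescence read.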
# NPC1 prom act: NPC1 promoter activation. Huh7 NPC1 promoter luciferase reporter, 24 h. Potency, µM (highest dose often 9.22 µM), hits mostly activators. actives 2.4% (n = 320,000); note: nearly all actives have a fitted effect of over 60% in size
#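 NPC1 promoter–luciferase Huh7 cells; 24 h compound; luminescence.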
# SMN2 splice up: increases expression of the SMN2 splice variant | AID 1458 | Potency, µM (top dose mostly 46.1 µM), actives largely listed as activators | HEK293 SMN2-luciferase splicing reporter, luminescence, 30-36 h | actives 2.8% (n = 210,000); note: nearly all actives have a fitted effect of over 55% in size
#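 HEK293 cells carry an SMN2 minigene-luciferase reporter in which exon 7 inclusion puts luciferase in frame. Cells were seeded at 2000 cells/well, attached for 10-12 hours, then exposed to compounds for 30-36 hours at 37C before ONE-Glo luminescence.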
# A number is an active result; – = inactive; ? = inconclusive; · = no result shown; ! = a repeat was not active; [ ] = remark or other dose. A selection: hits, their analogues and other compounds. The true share with any hit is near 9.4%. Calls come from the whole dose curve; as a rule, active = well fitted curve in the direction sought with a large enough effect; inconclusive = small, poorly fitted or top-dose-only effect, or another doubt; inactive = no such curve, though single readings can be large; an effect the other way counts as inactive or inconclusive.
SMILES,ELG1 repair inh,ELG1 genotoxic,Rab9 prom act,FLuc counter,NPC1 prom act,SMN2 splice up
CNC(=S)N1N=C(c2ccc(C)cc2)CC1c1ccc(Br)cc1 (centres undefined),?,–,–,–,–,–
N#CCSc1ncnc2ccccc12,23.1µM,–,–,–,–,–
C/C(NC(=O)c1ccccc1)=C1/C(=O)CC2C1C2(C)C (centres undefined),?,?,?,15µM,–,–
CCOc1cccc(C(=O)Nc2nc(-c3ccc(S(=O)(=O)N4CCOCC4)cc3)cs2)c1,?,–,–,–,–,–
CCOc1ccc(C2C(C(=O)Nc3ccc(OC)cc3)=C(C)Nc3nc(SCc4ccc(Cl)cc4)nn32)cc1 (centres undefined),·,·,·,–,·,·
CC1=C(C)CC(C(=O)NNC(=O)c2ccccc2)C(C(=O)O)C1 (centres undefined),–,–,–,–,–,–
CCc1ccc(NC(=O)CSc2nc(-c3ccccc3)c(C#N)c(=O)[nH]2)cc1,·,·,·,11µM,·,·
O=C(Nn1cnnc1)c1ccncc1,–,–,–,–,–,·
COc1ccc(NC(=O)C2(c3cccs3)CCOCC2)cc1Cl,·,·,·,–,·,·
CN(C)c1ccc(/C=N/NC(=O)c2ccccc2O)o1,?,–,–,21µM,–,–
COc1cccc(OC(=O)CSc2nnc(-c3cccs3)o2)c1,·,·,·,–,·,·
O=C(/C=C/c1ccc(F)cc1)N1CCCN(C(=O)/C=C/c2ccc(F)cc2)CC1,–,–,–,?,–,–
CCOC(=O)CC(=O)CSc1nc2c(cc1C#N)CCC2,–,–,–,13µM,–,–
CCCCNC(=O)CSc1nc2ccc(Nc3nc(N4CCOCC4)nc(N4CCOCC4)n3)cc2s1,5.8µM,–,–,–,–,·
Clc1nc(-c2ccccn2)nc2scc(-c3ccccc3)c12,?,?,4.47µM,0.379µM,?,5.62µM
NCCNC[C@H](O)CO,·,·,·,·,·,–[9.22 µM]
c1ccc(-c2cc(-c3ccc(N4CCOCC4)cc3)nc3ccccc23)cc1,?,–,–,15µM,–,–
Cc1ccc(-c2cc(C(=O)OCC(=O)NC3CC3)c3ccccc3n2)cc1,–,–,–,·,–,·
Nc1ncncc1-c1ccc2ccccc2c1,–,–,–,–,–,·
CCCCC/C=C\C/C=C\C/C=C\C/C=C\CCCCCC(N)=O,·,·,·,·,·,–
COc1cccc(-c2nnc(-c3ccccc3NC(=O)c3cccc(C(F)(F)F)c3)o2)c1,·,·,·,–,·,–
COc1cccc(-c2nnc(SCC(=O)N3CCOCC3)o2)c1,?,–,4µM,?,?,–
O=C(O)CC(NC(=O)c1sc2ccccc2c1Cl)c1ccc(OC2CCCC2)cc1 (centres undefined),–,–,–,15µM,–,–
CC(=O)Nc1ccc(O)c(-c2nc3ccccc3s2)c1,–,?,?,?,–,–
CCOC(=O)c1ccc(NC(=O)Nc2ccccn2)cc1,?,?,1.3µM,2.7µM,2.5µM,·
SMILES,ELG1 repair inh,ELG1 genotoxic,Rab9 prom act,FLuc counter,NPC1 prom act,SMN2 splice up
CN(C)S(=O)(=O)c1cccc(N=c2scc(-c3ccc4c(c3)NC(=O)CO4)n2CC2CCCO2)c1 (centres undefined),23µM,–,–,–,–,–
O=C(Nc1ccc(C(=O)N2CCCC2)cc1)c1ccc2c(c1)OCO2,?,?,?,15µM,?,–
CCCC(=O)Nc1ccc(C#Cc2ccccc2)cc1,?,?,2.82µM,4.78µM,1.58µM,?
COc1cc(C(=O)Nc2ccc3c(c2)OCCO3)ccc1OC(F)F,?,?,2.8µM,6µM,3.2µM,14µM
Cc1ccccc1-c1nc(-c2ccccn2)no1,?,?,0.45µM,0.48µM,?,1.1µM
CN(c1ccccc1)S(=O)(=O)c1nnc(NC(=O)C2CCCCC2)s1,–,–,–,0.67µM!,–,·
COc1ccc2oc(=O)c(C(=O)N3CCN(c4ccccc4C)CC3)cc2c1,?,9.2µM,–,13.5µM,–,14.1µM
COc1ccc(NC(=O)Cn2c(=O)nc(-c3ccccc3)c3ccccc32)cc1OC,·,·,·,–,·,·
C#CCn1c(C2CC(=O)N(c3ccc(OC)cc3)C2)nc2ccccc21 (centres undefined),·,·,·,–,·,–
Cc1c(C(=O)NCc2cccnc2)oc2ccc(S(=O)(=O)N3CCCCC3)cc12,5.8µM,–,–,–,–,–
O=[N+]([O-])c1ccc(N=Nc2c(O)[nH]c3ccc(F)cc23)cc1,?,?,?,–,2.8µM,·
C/C=C/c1ccc(OCCOc2ccc(C=O)cc2)c(OC)c1,–,–,–,–,–,–
COCCN(CCOC)c1ncnc2c1cnn2-c1ccccc1,?,–,–,–,–,·
CCC1=[N+](C)CCn2c(C)ccc21,–,–,–,–,–,–
O=C(O)CCCCCn1c(O)c(C=C2N=c3ccccc3=N2)sc1=S,?,–,–,9.5µM,–,–
Cc1ccc(N2C(=O)CC(N3CCN(c4ccccn4)CC3)C2=O)cc1 (centres undefined),–,–,–,–,–,–
COc1ccc(/C=N/Nc2nc(Nc3ccccc3)nc(N3CCCCC3)n2)cc1OC,5.8µM,–,?,1.07µM,?,–
COc1ccc(N(CC(=O)Nc2cc(C)ccc2C)S(=O)(=O)c2ccc(OC)c(OC)c2)cc1,·,·,·,–,·,–
O=[N+]([O-])c1ccc(NNC(=S)Nc2ccc(F)cc2)cc1,?,–,–,19µM,–,–
COCCCN1C(=O)c2ccc(C(=O)Nc3cccc(OC)c3)cc2C1=O,?,?,–,11µM,–,–
COc1cccc(CNC(=O)c2cccc(N3CCCS3(=O)=O)c2)c1,·,·,·,–,·,·
Cc1nn(-c2ccccc2)c2c1cc1c(=O)n(C)c(=O)nc-1n2-c1cccc(Cl)c1,·,·,·,–,·,–
O=C(Nc1nccs1)c1ccc(NC(=O)c2ccco2)cc1,?,?,2.8µM,17µM,4µM,?
CC1=C(C)CC(C(=O)NCC(=O)c2ccccc2)C(C(=O)O)C1 (centres undefined),?,16µM,–,15µM,–,–
CCn1c(C)nc2cc(S(=O)(=O)N3CCCCC3)ccc21,18.4µM,–,–,–,–,–
SMILES,ELG1 repair inh,ELG1 genotoxic,Rab9 prom act,FLuc counter,NPC1 prom act,SMN2 splice up
O=C(Nc1ccccc1)Nc1ccccn1,?,?,?,12µM,?,14µM
CCOc1ccc(-n2c(=O)c3c(C)c(C)sc3n(Cc3c(F)cccc3Cl)c2=O)cc1,·,·,·,–,·,–
COc1cccc(CNCCSc2nnnn2C)c1OCc1ccccc1F,·,·,·,–,·,–
Cc1c(C(=O)NC2CCCCC2)sc2ncnc(N3CCN(c4ccccc4)CC3)c12,–,–,–,–,–,·
COc1cccc(OC)c1C(=O)Nc1cccc2c1CCCC2,–,–,–,–,–,·
COc1ccc(CCNC(=O)C(=O)NCC(c2cccs2)S(=O)(=O)c2ccccc2)cc1 (centres undefined),·,·,·,–,·,·
N#CCc1ccc(NC(=O)c2ccc(S(=O)(=O)N3CCCC3)cc2)cc1,20.6µM,–,–,–,–,·
O=S(=O)(c1cccc(-c2nc3n(n2)Cc2ccccc2-3)c1)N1CCCC1,–,–,–,15.1µM,–,–
COCCNc1nc(-c2cc3ccccc3o2)cs1,?,?,1µM,1.5µM,1.6µM,3.2µM
N[C@@H](Cc1cccc([N+](=O)[O-])c1)C(=O)O,·,·,·,·,·,–[9.22 µM]
